Screening results deposited in PubChem by several laboratories.
PostGolgi yeast: phenotypic screen on post-Golgi transport, primary screen; post-Golgi transport phenotypic cell assay; inhibition, % at 10 µM; actives 0.9% (n = 98,000);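 note: yeast cells grown in 1536-well plates; yeast grown about 18 h at 30C before absorbance read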
sEH act: soluble epoxide hydrolase activators, primary screen, biochemical, human sEH. Bifunctional epoxide hydrolase 2 (Homo sapiens), P34913. purified human sEH enzymatic activity, activator screen. activation, % at 2 µM. actives 0.04% (n = 91,000); in the data active = activation above about 37%
Target sequence (P34913 whole entry, looked up): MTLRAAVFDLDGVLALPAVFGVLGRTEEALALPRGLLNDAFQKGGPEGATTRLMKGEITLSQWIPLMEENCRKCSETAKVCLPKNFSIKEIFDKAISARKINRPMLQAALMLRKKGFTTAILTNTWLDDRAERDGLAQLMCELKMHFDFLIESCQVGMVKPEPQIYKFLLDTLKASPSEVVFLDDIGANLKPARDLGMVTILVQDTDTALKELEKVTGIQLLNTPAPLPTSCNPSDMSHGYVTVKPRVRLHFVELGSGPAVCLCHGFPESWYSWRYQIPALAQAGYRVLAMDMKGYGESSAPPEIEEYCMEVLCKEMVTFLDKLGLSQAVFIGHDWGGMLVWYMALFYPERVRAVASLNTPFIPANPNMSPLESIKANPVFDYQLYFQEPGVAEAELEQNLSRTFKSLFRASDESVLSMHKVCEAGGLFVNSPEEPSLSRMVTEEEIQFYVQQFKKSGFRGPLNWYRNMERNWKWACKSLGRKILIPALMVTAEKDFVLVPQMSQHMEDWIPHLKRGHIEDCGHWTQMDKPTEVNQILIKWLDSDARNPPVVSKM
Cav3 T inh: Cav3.2 calcium influx blockers – cell-based, Fluo-4 calcium fluorescence, FDSS, MLSMR library, primary screen; actives 4% (n = 100,000); Cav3.2-expressing cells; stronger effect = lower value; Voltage-dependent T-type calcium channel subunit alpha-1H (Homo sapiens), O95180; B-score at 10 µM;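 active = single-dose well whose peak fluorescence ratio is a statistical outlier from its plate by either plate-standardised score or position-corrected B-score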
PostGolgi ctrl: growth inhibition of yeast control strain, primary screen, counter-screen for post-Golgi transport modulator project | AID 738, 2007 | inhibition, % at 10 µM | actives 5% (n = 98,000) | efflux-deficient yeast background strain, growth absorbance A615, 16 h
sEH inh: soluble epoxide hydrolase inhibitors, primary screen, biochemical, human sEH; inhibition, % at 2 µM; Bifunctional epoxide hydrolase 2 (Homo sapiens), P34913; actives 0.34% (n = 91,000); recombinant human sEH enzymatic activity assay; in the data active = inhibition above about 80%
Numbers without * were called inactive; · = no result given. Shown are actives, neighbours in structure and some others; about 7.8% of the full set was active somewhere. Cut-off read from the data, not from the text of the source, unless noted: active = inhibition above about 30%; inactive = the rest.

SMILES | PostGolgi yeast | sEH act | Cav3 T inh | PostGolgi ctrl | sEH inh
CCCc1nc2ccccc2c(=O)n1NC(=O)c1c(O)c2cccc3c2n(c1=O)CCC3 | 18 | 12 | -8* | 29 | -15
CC(Cc1cccs1)NC(=O)Nc1ccc(Cl)c(Cl)c1 (centres undefined) | -4 | -90 | · | 69* | 90*
CCOc1cc(S(=O)(=O)N2CCN(Cc3ccccc3)CC2)ccc1Br | 10 | 0 | · | 29 | 0
Cc1ccc2nc(C)cc(OCC(=O)O)c2c1 | 44* | -5 | · | 3 | 4
CC(C)OC(=O)c1nnn(-c2nonc2N)c1CSc1ccccn1 | 9 | 11 | · | 37* | -13
Cc1cc(C)c(N=C2CCCN2Cc2ccccc2)c(C#N)c1 | · | 8 | -4.8* | · | -3
COc1cccc(Cn2c(C3CC3)nc3ccc(NC(=O)c4ccco4)cc3c2=O)c1 | 3 | 8 | -1.6 | 31* | -4
CC(C)(C)c1ccc(NC(=O)COc2ccc(-n3ccnc3)cc2)cc1 | 73* | -7 | 0.0092 | 58* | 6
C=C(C)Cn1c(N2CCC(Cc3ccccc3)CC2)nc2c1c(=O)[nH]c(=O)n2C | 12 | 4 | -4* | 54* | 0
O=C(Nc1cnn(Cc2ccc(Cl)cc2Cl)c1)c1noc2c1CCCC2 | -5 | · | -4 | 33* | ·
CC(=O)Nc1cccc2c1OCCO2 | 4 | -5 | -1.2 | 8 | 4
CSc1nc(C)cc(OCCNS(=O)(=O)c2ccc(C)cc2)n1 | · | 19 | 0.98 | · | -15
CS(=O)(=O)c1ccc(Sc2nc3ccccc3[nH]2)c([N+](=O)[O-])c1 | 8 | -1 | 1.3 | 6 | 2
c1ccc(C(c2nnnn2C2CCCC2)N2CCN(c3ccccc3)CC2)cc1 (centres undefined) | · | 5 | -5.1* | · | -6
CN1c2ccccc2-c2nc3ccccc3n2C1c1ccccn1 (centres undefined) | 2 | · | -1.7 | 13 | ·
O=C(Nc1nccs1)c1ccc(S(=O)(=O)NCC2CCCCC2)cc1 | 18 | -17 | -1.4 | 41* | 17
CC(C)(C)c1ccc(OCCNC(=O)c2ncn[nH]2)cc1 | 13 | 13 | -0.69 | 3 | -13
N#Cc1c(N2CCN(C(=O)c3ccccc3)CC2)nc(-c2ccccc2)c2c1CCCC2 | 57* | 3 | -4.9* | 28 | -3
CCOC(=O)c1c(-c2cccs2)csc1NC(=O)CN1CC(C)OC(C)C1 (centres undefined) | -3 | · | -1.1 | 43* | ·
O=C(NC1CCN(Cc2ccccc2)CC1)C1CCCN(c2nnc(-n3cccc3)s2)C1 (centres undefined) | -7 | · | 0.95 | 10 | ·
CCCOC(=O)c1ccc(Oc2c(-c3ccc(OC)cc3O)n[nH]c2C)cc1 | -7 | -4 | -1.3 | 5 | 3
O=C(c1cccc(F)c1F)N1CCCC1 | · | 8 | 0.59 | · | -6
CC1CCC(C(C)C)C(OC(=O)CSc2nc(N)cc(=O)[nH]2)C1 (centres undefined) | -15 | 7 | -0.74 | 42* | -6
O=C(N[C@@H](Cc1ccccc1)C(=O)OCc1ccccc1)c1nc[nH]c1C(=O)NCc1ccccc1 | · | · | 0.036 | · | ·
Clc1cccc(-c2nc(NCc3cccnc3)c3ccccc3n2)c1 | 27 | -10 | -0.83 | 72* | 12
SMILES | PostGolgi yeast | sEH act | Cav3 T inh | PostGolgi ctrl | sEH inh
CCCCCn1nc(-c2ccccc2)c2nc3ccccc3nc21 | -4 | 2 | -7.3* | 4 | -4
CC(=O)CSc1nc2ccccc2s1 | 4 | 2 | 1.3 | 26 | -2
COc1ccccc1N1CCN(C(=O)c2cccc(N3C(=O)NC4CC3(C)Oc3ccccc34)c2)CC1 (centres undefined) | -4 | 9 | -3.9* | 6 | -6
O=C(NCCCN1CCCC1=O)c1cccc(C(F)(F)F)c1 | -5 | 1 | 1.6 | 35* | 3
CCOc1ccc(NC2c3ccccc3C(=O)N2Cc2ccco2)cc1 (centres undefined) | 7 | 17 | -4.7* | 6 | -18
Cc1nc(-c2ccccc2)sc1-c1nc(-c2cccs2)ncc1S(=O)(=O)c1ccccc1 | 9 | · | -4.8* | 10 | ·
COc1ccccc1-c1noc(-c2ccncc2)n1 | 16 | 1 | 0.2 | -1 | -3
Cc1cccc(N2C(=O)CC(Sc3nc(C)cc(C)n3)C2=O)c1 (centres undefined) | -3 | 3 | 0.34 | -5 | 0
O=C(CC(=O)c1cc(Cl)ccc1O)c1ccccc1 | 90* | -12 | -1.2 | 42* | 13
Cc1ccc(Sc2oc(/C=N/n3cnnc3)cc2Br)cc1 | 1 | -14 | 1.3 | 44* | 14
O=C(CN1CCOCCOCCN(CC(=O)Nc2ccccc2)CCOCC1)Nc1ccccc1 | 30* | -4 | -0.073 | 2 | 2
Cc1cc(C)cc(NC(=O)c2nccnc2C(=O)O)c1 | -6 | 7 | -0.25 | 4 | -10
Cc1ccc(C(=O)N/C(=C\c2cn(-c3ccccc3)nc2-c2ccccc2)C(=O)N2CCOCC2)cc1 | -4 | 3 | -0.19 | -1 | -1
Cn1c(=O)c2c(nc(SCC(=O)N(C3CCCCC3)C3CCCCC3)n2C)n(C)c1=O | · | -12 | · | · | 12
Cc1cc(N2CCCCC2)nc(SCc2ccc(C#N)cc2)n1 | 1 | -14 | -4.7 | 40* | 14
CN(C)c1ccc(CN(C(=O)C2COc3ccccc3O2)C2CCS(=O)(=O)C2)cc1 (centres undefined) | -13 | 1 | 0.35 | 3 | 0
Cc1nc2c(-c3ccccc3)c(C)nn2c(C)c1CCC(=O)NC(C)CCc1ccco1 (centres undefined) | 0 | 3 | -5.7* | 13 | -4
CCCNCc1cc(OC)c(OCCC)cc1Cl | · | 5 | 1.4 | · | -9
COc1cccc(C(=O)COC(=O)C(C)N2C(=O)C3C4C=CC(C4)C3C2=O)c1 (centres undefined) | -4 | 10 | -0.65 | 7 | -10
c1ccc(CNCc2ccc3c(c2)OCO3)nc1 | · | -8 | 0.3 | · | 8
Cc1cccc(N2CCN(C(=O)c3c(C)nn(Cc4ccccc4Cl)c3C)CC2)c1C | -3 | 3 | -5.5* | 38* | 0
COc1ccc(-c2cc(C(=O)N3CCN(C(c4ccccc4)c4ccccc4)CC3)no2)cc1OC | 10 | -10 | -6.3* | 2 | 11
COc1ccc(OC)c(NC(=O)CSc2nnc(C3CCCCC3)n2-c2ccccc2)c1 | · | 0 | -7.4* | · | 0
CCCc1nn(C)c2c1C(c1cccnc1)C(C#N)=C(N)O2 (centres undefined) | -5 | -4 | 0.13 | -4 | 7
Cc1ccc(CN(C(=O)Cn2nnc3ccccc32)C(C(=O)NCc2ccco2)c2cccs2)cc1 (centres undefined) | 2 | 19 | -9.4* | 5 | -19
O=C(NCc1ccco1)C(c1cccs1)N(Cc1ccccc1)C(=O)Cn1nnc2ccccc21 (centres undefined) | -5 | 12 | -3.2 | 16 | -13
Cc1ccc2cc(C(c3nnnn3C3CCCC3)N3CCN(c4ccc(F)cc4)CC3)c(=O)[nH]c2c1 (centres undefined) | 2 | -2 | -5.3* | 8 | 3
